Test results reported in the supplement of paper PMC8728848.
Shown is part of a subset that was picked to be rich in the strongest signals.

What was measured:
Assay in all cases: glycan array binding signal (z-score within array); higher = stronger binding
Settings in all cases: glycan notation: IUPAC condensed, linker removed
[1] = molecular target: Fuc(a1-2)Gal
Outline: (§1)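 Negative Z-scores can be read as non-binding. The Z-score is calculated within each array and then averaged across arrays of one protein sequence at different concentrations or buffers and across linkers. Arrays, 3228 in all, were curated from the Consortium for Functional Glycomics database and kept only where the protein sequence was available.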

[2] = molecular target: Fuc(a1-2)Gal(b1-4)Glc6S
Outline: as §1

[3] = molecular target: Fuc(a1-2)Gal(b1-4)GlcNAc(b1-2)Man(a1-3)[Fuc(a1-2)Gal(b1-4)GlcNAc(b1-2)Man(a1-6)]Man(b1-4)GlcNAc(b1-4)[Fuc(a1-6)]GlcNAc
Outline: as §1

[4] = molecular target: Fuc(a1-2)Gal(b1-4)GlcNAc(b1-3)GalNAc
Outline: as §1

[5] = molecular target: Fuc(a1-2)Gal(b1-4)[Fuc(a1-3)]GlcNAc(b1-3)GalNAc
Outline: as §1

[6] = molecular target: Fuc(a1-2)Gal(b1-4)[Fuc(a1-3)]GlcNAc(b1-3)[Neu5Ac(a2-6)Gal(b1-4)GlcNAc(b1-6)]Gal(b1-4)Glc
Outline: as §1

[7] = molecular target: Fuc(a1-2)[Gal(a1-3)]Gal(b1-4)GlcNAc(b1-6)GalNAc
Outline: as §1

[8] = molecular target: Fuc(a1-2)[Gal(a1-3)]Gal(b1-4)[Fuc(a1-3)]Glc
Outline: as §1

[9] = molecular target: Fuc(a1-2)[GalNAc(a1-3)]Gal
Outline: as §1

[10] = molecular target: Fuc(a1-3)[Gal(b1-4)]GlcNAc(b1-2)Man(a1-3)[Fuc(a1-3)[Gal(b1-4)]GlcNAc(b1-2)Man(a1-6)]Man(b1-4)GlcNAc(b1-4)GlcNAc
Outline: as §1

[11] = molecular target: Fuc(a1-3)[Gal(b1-4)]GlcNAc(b1-2)Man(a1-3)[Fuc(a1-3)[Gal(b1-4)]GlcNAc(b1-2)Man(a1-6)]Man(b1-4)GlcNAc(b1-4)[Fuc(a1-6)]GlcNAc
Outline: as §1

[12] = molecular target: Fuc(a1-3)[Gal3S(b1-4)]GlcNAc
Outline: as §1

[13] = molecular target: Fuc(a1-4)GlcNAc
Outline: as §1

[14] = molecular target: Fuc(b1-3)GlcNAc
Outline: as §1

[15] = molecular target: Gal(a1-3)Gal(b1-3)GlcNAc
Outline: as §1

[16] = molecular target: Gal(a1-3)Gal(b1-3)GlcNAc(b1-3)GalNAc
Outline: as §1

[17] = molecular target: Gal(a1-3)Gal(b1-4)Glc
Outline: as §1

[18] = molecular target: Gal(a1-3)Gal(b1-4)GlcNAc
Outline: as §1

[19] = molecular target: Gal(a1-3)Gal(b1-4)GlcNAc(b1-3)GalNAc
Outline: as §1

[20] = molecular target: Gal(a1-4)Gal(b1-4)GlcNAc
Outline: as §1

[21] = molecular target: Gal(b1-3)GlcNAc(b1-3)Gal(b1-4)GlcNAc(b1-3)Gal(b1-4)GlcNAc(b1-2)[Gal(b1-3)GlcNAc(b1-3)Gal(b1-4)GlcNAc(b1-3)Gal(b1-4)GlcNAc(b1-6)]Man(a1-6)[Gal(b1-3)GlcNAc(b1-3)Gal(b1-4)GlcNAc(b1-3)Gal(b1-4)GlcNAc(b1-2)Man(a1-3)]Man(b1-4)GlcNAc(b1-4)[Fuc(a1-6)]GlcNAc
Outline: as §1

[22] = molecular target: Gal(b1-3)GlcNAc(b1-3)GalNAc
Outline: as §1

[23] = molecular target: Gal(b1-3)[Fuc(a1-4)]GlcNAc(b1-2)Man(a1-3)[Gal(b1-3)[Fuc(a1-4)]GlcNAc(b1-2)Man(a1-6)]Man(b1-4)GlcNAc(b1-4)[Fuc(a1-6)]GlcNAc
Outline: as §1

[24] = molecular target: Gal(b1-3)[Fuc(a1-4)]GlcNAc(b1-3)Gal(b1-3)[Fuc(a1-4)]GlcNAc
Outline: as §1

[25] = molecular target: Gal(b1-4)Glc
Outline: as §1

[26] = molecular target: Gal(b1-4)GlcNAc(b1-3)Gal(b1-4)GlcNAc(b1-3)Gal(b1-4)GlcNAc
Outline: as §1

[27] = molecular target: Gal(b1-4)GlcNAc(b1-3)Gal(b1-4)GlcNAc(b1-3)Gal(b1-4)GlcNAc(b1-2)[Gal(b1-4)GlcNAc(b1-3)Gal(b1-4)GlcNAc(b1-3)Gal(b1-4)GlcNAc(b1-6)]Man(a1-6)[Gal(b1-4)GlcNAc(b1-3)Gal(b1-4)GlcNAc(b1-3)Gal(b1-4)GlcNAc(b1-2)Man(a1-3)]Man(b1-4)GlcNAc(b1-4)[Fuc(a1-6)]GlcNAc
Outline: as §1

[28] = molecular target: Gal(b1-4)GlcNAc(b1-3)Gal(b1-4)GlcNAc(b1-3)Gal(b1-4)GlcNAc(b1-3)Gal(b1-4)GlcNAc(b1-3)Gal(b1-4)GlcNAc(b1-2)Man(a1-3)[Gal(b1-4)GlcNAc(b1-3)Gal(b1-4)GlcNAc(b1-3)Gal(b1-4)GlcNAc(b1-3)Gal(b1-4)GlcNAc(b1-3)Gal(b1-4)GlcNAc(b1-2)Man(a1-6)]Man(b1-4)GlcNAc(b1-4)[Fuc(a1-6)]GlcNAc
Outline: as §1

B1: SP16664D-bth-476-27-476 (Bacteroides thetaiotaomicron) (protein)
chain: DDLEVGKNIDESAYSGIYENNAYLRDGKSNLVSKVVELHGETYATTVKMGLSKTPNTATSAKVKIDAAYLETYNKAHNTDFALYPQDLVTFANEGILTVNANTKSAEVEMTIRAGEGLQEDKTYAIPVAISDQSSDITIKDEDAKHCIYLVKDMRNAGDAYKGEGVMQGYLFFEVNDVNPLNTLSFQLENGKLLWDVVVLFAANINYDAEAGRPRVQCNPNVQYLLDNNETLLQPLRRRGVKVLLGLLGNHDITGLAQLSEQGAKDFAREVAQYCKAYNLDGVNYDDEYSNSPDLSNPSLTNPSTAAAARLCYETKQAMPDKLVTVFDWGQMYGVATVDGVDAKEWIDIVVANYGSAAYPIGQMTKKQCSGISMEFNLGGGGSLSASKAQSMIDGGYGWFMGFAPSPAKYGSVFSRLQGGGEVLYGSNVAAPTIFYKKNDPTPYKYPDDL
- glycan array binding signal (z-score) [1]: -0.249
- glycan array binding signal (z-score) [2]: 0.006
- glycan array binding signal (z-score) [3]: 0.161
- glycan array binding signal (z-score) [4]: -0.244
- glycan array binding signal (z-score) [5]: 0.134
- glycan array binding signal (z-score) [6]: -0.167
- glycan array binding signal (z-score) [7]: 0.007
- glycan array binding signal (z-score) [8]: -0.184
- glycan array binding signal (z-score) [9]: -0.152
- glycan array binding signal (z-score) [10]: 0.013
- glycan array binding signal (z-score) [11]: 3.02
- glycan array binding signal (z-score) [12]: -0.196
- glycan array binding signal (z-score) [13]: 5.19
- glycan array binding signal (z-score) [14]: -0.141
- glycan array binding signal (z-score) [15]: 0.314
- glycan array binding signal (z-score) [16]: -0.337
- glycan array binding signal (z-score) [17]: -0.117
- glycan array binding signal (z-score) [18]: -0.212
- glycan array binding signal (z-score) [19]: -0.12
- glycan array binding signal (z-score) [20]: -0.17
- glycan array binding signal (z-score) [21]: 0.144
- glycan array binding signal (z-score) [22]: 0.061
- glycan array binding signal (z-score) [23]: 0.054
- glycan array binding signal (z-score) [24]: 1.49
- glycan array binding signal (z-score) [25]: -0.258
- glycan array binding signal (z-score) [26]: 0.004
- glycan array binding signal (z-score) [27]: 1.01
- glycan array binding signal (z-score) [28]: 20
